{
  "source": "PubChem BioAssay AID651871",
  "about": "(Sanford-Burnham Center for Chemical Genomics, 2012)",
  "tested_on": "HL-1",
  "test": "protection of cardiomyocytes from stress damage, SAR follow-up, cell-based, panel, H9c2 and HL-1, ATP luminescence, set 2 (AID 651871);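 further: cells exposed to stressor for 2 h before ATP readout; reference of the scale not given here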",
  "settings": "H9c2/HL-1 cardiomyocytes, 2-deoxyglucose stress, with 2-deoxyglucose, run 5, at 19.8 µM (top of the series)",
  "data": [
    {"smiles": "COc1ccc2c(c1OC)C(=O)N1c3ccccc3C(=O)N(Cc3cccc(Cl)c3Cl)C21", "note": "(stereo unspecified)", "values": [
      {"measurement": "activity (protection/inhibition)", "result": 51.6, "unit": "%"}
    ]}
  ]
}
